Activity calls are given as the source filed them.
Columns and labels:
[1] = test system: Plasmodium falciparum Sir2 (PF13_0152, Sir2A); experiment: pfSir2 binders on small-molecule microarrays, primary screen, biochemical, small-molecule microarray, 635 nm fluorescence (AID 1098); conditions: small-molecule microarray binding, fluorescence 635 nm; higher = more signal;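 further: score merges spot fluorescence intensity with its signal-to-noise ratio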
[2] = small-molecule microarray binders of probe aDKK1, primary screen, biochemical, biotinylated probe, 635/667 nm fluorescence (AID 1099); conditions: higher = more signal;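 further: score merges 667nm spot fluorescence with signal to noise across triplicate slides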
[3] = small-molecule microarray binders of probe aCHRDL2, primary screen, biochemical, biotinylated probe, 635/667 nm fluorescence (AID 1100); conditions: higher = more signal
[4] = splicing luciferase reporter signal modulators, primary screen, spliceosome inhibition project, cell-based, HEK293, splice +/- reporter (AID 1101); conditions: luminescence, 24 h, higher = more signal, called active from +8 up or from −8 down;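 further: HEK293 cells carrying a splicing-competent luciferase reporter gene; test concentration not given here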
[5] = target: Fibroblast growth factor 10 (Homo sapiens) (UniProt O15520); experiment: FGF10 binders on small-molecule microarrays, primary screen, biochemical, small-molecule microarray, 635 nm fluorescence (AID 1102); conditions: FGF10 binding, fluorescence 635 nm, higher = more signal
Sequence of Fibroblast growth factor 10 (Homo sapiens) (O15520 whole entry, looked up): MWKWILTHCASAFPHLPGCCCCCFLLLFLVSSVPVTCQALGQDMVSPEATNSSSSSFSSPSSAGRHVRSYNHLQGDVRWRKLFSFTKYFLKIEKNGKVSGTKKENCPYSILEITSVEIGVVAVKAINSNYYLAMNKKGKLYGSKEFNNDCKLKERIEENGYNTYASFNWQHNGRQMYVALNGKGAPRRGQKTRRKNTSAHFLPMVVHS

[6] = test system: glycogen synthase kinase-3 (GSK3A per assay name; protocol says GSK3B); experiment: GSK3 binders on small-molecule microarrays, primary screen, biochemical, small-molecule microarray, 635 nm fluorescence, GSK3A (AID 1103); conditions: small-molecule microarray binding, fluorescence 635 nm; higher = more signal; further: the record names both GSK3A and GSK3B
[7] = target: Epidermal growth factor receptor (Homo sapiens) (UniProt P00533); experiment: EGFR binders on small-molecule microarrays, primary screen, biochemical, small-molecule microarray, 635 nm fluorescence (AID 1104); conditions: EGFR binding, higher = more signal;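 further: score merges 667 nm emission intensity with spot signal to noise over triplicate slides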
Sequence of Epidermal growth factor receptor (Homo sapiens) (P00533 whole entry, looked up): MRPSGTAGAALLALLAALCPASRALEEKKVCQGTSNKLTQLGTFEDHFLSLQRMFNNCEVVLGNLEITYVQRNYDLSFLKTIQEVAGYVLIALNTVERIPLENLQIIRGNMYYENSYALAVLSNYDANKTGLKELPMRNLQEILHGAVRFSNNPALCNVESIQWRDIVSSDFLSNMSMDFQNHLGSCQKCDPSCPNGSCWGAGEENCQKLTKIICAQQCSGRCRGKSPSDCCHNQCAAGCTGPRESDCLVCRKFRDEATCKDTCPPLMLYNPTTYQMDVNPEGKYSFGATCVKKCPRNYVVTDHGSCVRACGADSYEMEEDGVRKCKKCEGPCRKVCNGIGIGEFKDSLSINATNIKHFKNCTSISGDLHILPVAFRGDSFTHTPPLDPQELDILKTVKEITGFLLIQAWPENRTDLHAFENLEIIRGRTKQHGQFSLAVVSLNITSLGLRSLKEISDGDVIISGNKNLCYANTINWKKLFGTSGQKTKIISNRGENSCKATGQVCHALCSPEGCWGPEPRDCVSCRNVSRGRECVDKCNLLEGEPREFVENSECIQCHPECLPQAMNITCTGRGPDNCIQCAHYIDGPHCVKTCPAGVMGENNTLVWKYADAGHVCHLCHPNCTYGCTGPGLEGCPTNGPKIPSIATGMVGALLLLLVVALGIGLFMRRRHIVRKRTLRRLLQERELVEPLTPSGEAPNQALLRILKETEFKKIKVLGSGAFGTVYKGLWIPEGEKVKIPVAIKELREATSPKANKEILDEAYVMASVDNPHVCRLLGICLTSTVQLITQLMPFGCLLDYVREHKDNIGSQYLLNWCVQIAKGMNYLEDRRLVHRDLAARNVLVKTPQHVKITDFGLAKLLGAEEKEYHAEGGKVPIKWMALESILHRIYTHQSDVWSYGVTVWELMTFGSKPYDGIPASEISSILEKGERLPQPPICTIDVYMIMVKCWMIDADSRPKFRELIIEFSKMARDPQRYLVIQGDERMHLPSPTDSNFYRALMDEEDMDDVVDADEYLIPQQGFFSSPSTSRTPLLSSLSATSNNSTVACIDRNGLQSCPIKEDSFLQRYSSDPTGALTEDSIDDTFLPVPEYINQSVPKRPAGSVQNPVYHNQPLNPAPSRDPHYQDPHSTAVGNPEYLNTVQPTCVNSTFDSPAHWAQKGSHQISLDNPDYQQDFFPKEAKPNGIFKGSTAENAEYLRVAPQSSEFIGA

[8] = target: Follistatin-related protein 3 (Homo sapiens) (UniProt O95633); experiment: FSTL3 binders on small-molecule microarrays, primary screen, biochemical, small-molecule microarray, 635 nm fluorescence (AID 1105); conditions: FSTL3 binding, higher = more signal;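 further: score merges emission near 667 nm and signal to noise per printed spot across three slides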
Sequence of Follistatin-related protein 3 (Homo sapiens) (O95633 whole entry, looked up): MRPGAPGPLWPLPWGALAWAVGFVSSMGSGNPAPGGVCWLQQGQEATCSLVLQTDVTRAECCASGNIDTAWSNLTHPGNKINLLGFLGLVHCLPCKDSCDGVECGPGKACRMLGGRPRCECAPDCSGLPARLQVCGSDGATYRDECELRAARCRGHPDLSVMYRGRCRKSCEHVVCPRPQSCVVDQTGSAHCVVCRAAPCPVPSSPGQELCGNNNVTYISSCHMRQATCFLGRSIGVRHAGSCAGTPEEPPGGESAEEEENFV

[9] = target: Dickkopf-related protein 1 (Homo sapiens) (UniProt O94907); experiment: DKK1 binders on small-molecule microarrays, primary screen, biochemical, small-molecule microarray, 635 nm fluorescence scan (AID 1106); conditions: DKK1 binding, higher = more signal;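 further: score merges emission near 667 nm with signal to noise over three replicate slides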
Sequence of Dickkopf-related protein 1 (Homo sapiens) (O94907 whole entry, looked up): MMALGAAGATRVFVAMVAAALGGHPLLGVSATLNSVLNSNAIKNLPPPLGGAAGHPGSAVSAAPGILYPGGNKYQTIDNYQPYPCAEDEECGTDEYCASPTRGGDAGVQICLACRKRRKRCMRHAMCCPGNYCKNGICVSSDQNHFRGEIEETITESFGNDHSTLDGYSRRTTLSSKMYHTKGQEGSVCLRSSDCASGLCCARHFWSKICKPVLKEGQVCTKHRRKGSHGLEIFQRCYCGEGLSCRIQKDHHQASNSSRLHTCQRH

[10] = test system: Inhibin beta A chain (activin A); experiment: INHBA (activin A) binders on microarrays, primary screen, biochemical, small-molecule microarray, 635 nm fluorescence scan (AID 1107); conditions: small-molecule microarray binding, higher = more signal;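 further: mouse activin A protein probed at 4.33 µg/mL on printed slides; score merges bound-protein fluorescence near 667 nm with spot signal-to-noise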
[11] = test system: Human papillomavirus type 1a protein E7 (residues 44-93); experiment: HPV1a E7 fragment binders on microarrays, primary screen, biochemical, small-molecule microarray, residues 44-93, 635 nm fluorescence (AID 1108); conditions: small-molecule microarray binding, fluorescence 635 nm; higher = more signal;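 further: E7 fragment applied at 1 µg/mL in TBST for 1 h at 4 C; score combines spot fluorescence with its signal to noise ratio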
[12] = modulators of HCV replicon luciferase signal, primary screen, HCV replication inhibitor project, Huh7 cells, luciferase reporter (AID 1109); conditions: 48 h, higher = more signal;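 further: huh7 hepatoma cells harbouring a luciferase neomycin HCV replicon reporter; luciferase luminescence as measure of HCV replicon replication; test concentration not given here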
[13] = target: Left-right determination factor 2 (Homo sapiens) (UniProt O00292); experiment: LEFTY2 binders on small-molecule microarrays, primary screen, biochemical, small-molecule microarray, 635 nm fluorescence scan (AID 1110); conditions: LEFTY2 binding, higher = more signal
Sequence of Left-right determination factor 2 (Homo sapiens) (O00292 whole entry, looked up): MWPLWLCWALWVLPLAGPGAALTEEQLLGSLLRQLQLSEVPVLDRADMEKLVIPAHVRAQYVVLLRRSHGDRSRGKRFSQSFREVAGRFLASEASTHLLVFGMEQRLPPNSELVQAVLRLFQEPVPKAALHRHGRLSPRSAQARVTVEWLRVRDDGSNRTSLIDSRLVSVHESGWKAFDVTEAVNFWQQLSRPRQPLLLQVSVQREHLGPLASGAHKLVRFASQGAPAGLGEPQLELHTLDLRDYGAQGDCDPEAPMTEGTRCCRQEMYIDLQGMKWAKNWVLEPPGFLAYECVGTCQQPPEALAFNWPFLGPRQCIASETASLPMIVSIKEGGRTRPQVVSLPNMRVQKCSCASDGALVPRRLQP

[14] = target: Calmodulin-1 (Homo sapiens) (UniProt P0DP23); experiment: CALM1 binders on microarrays, EGTA buffer, profiling panel, biochemical, small-molecule microarray, Cy5-labelled CALM1 (AID 1111); conditions: Cy5-CALM1 binding fluorescence, higher = more signal;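 further: labelled calmodulin applied in Tris saline Tween buffer holding calcium plus EGTA and DTT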
[15] = target: Calmodulin-1 (Homo sapiens) (UniProt P0DP23); experiment: calcium-bound CALM1 binders on microarrays, profiling panel, artefact control for SMM control-protein annotation, biochemical, small-molecule microarray, Cy5-labelled CALM1, plus calcium (AID 1112); conditions: Cy5-CALM1 binding fluorescence, higher = more signal;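 further: score merges spot fluorescence with signal to noise from triplicate slides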
[16] = small-molecule microarray binders of probe aWnt5a, primary screen, biochemical, biotinylated probe, 635/667 nm fluorescence (AID 1113); conditions: higher = more signal;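 further: score merges 667 nm fluorescence intensity with signal-to-noise per printed feature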
[17] = small-molecule microarray binders of probe aShh, primary screen, biochemical, biotinylated probe, 635/667 nm fluorescence (AID 1114); conditions: higher = more signal;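 further: probe is biotin-labelled aShh protein from a stem cell growth factor screen; measures binding of labelled protein to compounds printed on the slide; score merges feature fluorescence at 667 nm with signal-to-noise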
[18] = small-molecule microarray binders of probe aNog, primary screen, biochemical, biotinylated probe, 635/667 nm fluorescence (AID 1115); conditions: higher = more signal;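 further: probe is biotinylated aNog protein used at 0.15 µg/mL for 1 h at 4 C; z-score combines 667 nm fluorescence of each spot with its signal to noise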
[19] = target: Torsin-1A-interacting protein 1 (Homo sapiens) (UniProt Q5JTV8); experiment: LAP1 binders from COS7 cell lysate, primary screen, small-molecule microarray, 635/667 nm fluorescence (AID 1116); conditions: COS7-hLAP1 lysate binding, 635 nm fluorescence, higher = more signal
Sequence of Torsin-1A-interacting protein 1 (Homo sapiens) (Q5JTV8 whole entry, looked up): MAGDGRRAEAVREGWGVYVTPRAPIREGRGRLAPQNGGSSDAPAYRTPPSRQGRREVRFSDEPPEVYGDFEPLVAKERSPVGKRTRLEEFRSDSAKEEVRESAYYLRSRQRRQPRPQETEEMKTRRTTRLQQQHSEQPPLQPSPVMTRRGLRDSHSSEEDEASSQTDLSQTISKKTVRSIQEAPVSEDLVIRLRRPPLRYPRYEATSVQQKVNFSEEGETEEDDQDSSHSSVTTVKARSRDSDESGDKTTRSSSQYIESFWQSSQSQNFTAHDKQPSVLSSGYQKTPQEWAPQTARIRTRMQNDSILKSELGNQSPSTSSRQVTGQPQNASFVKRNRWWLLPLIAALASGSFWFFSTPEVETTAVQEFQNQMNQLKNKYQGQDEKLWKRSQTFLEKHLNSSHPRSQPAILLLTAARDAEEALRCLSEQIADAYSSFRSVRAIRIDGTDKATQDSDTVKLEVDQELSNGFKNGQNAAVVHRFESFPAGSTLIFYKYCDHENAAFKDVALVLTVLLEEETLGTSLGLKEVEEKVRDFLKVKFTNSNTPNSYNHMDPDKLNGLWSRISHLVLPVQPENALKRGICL

[20] = target: Alpha-bungarotoxin (Bungarus multicinctus) (UniProt P60615); experiment: alpha-bungarotoxin binders on microarray, profiling panel, artefact control for SMM control protein annotation, biochemical, small-molecule microarray, Alexa647 label, 635/667 nm fluorescence (AID 1117); conditions: alpha-BTX-A647 binding fluorescence, higher = more signal
Sequence of Alpha-bungarotoxin (Bungarus multicinctus) (P60615 whole entry, looked up): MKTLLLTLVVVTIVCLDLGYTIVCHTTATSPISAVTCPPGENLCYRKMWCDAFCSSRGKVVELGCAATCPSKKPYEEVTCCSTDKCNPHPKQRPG

Row | Compound | composite z-score [1] | composite z-score [2] | composite z-score [3] | z-score [4] | composite z-score [5] | composite z-score [6] | composite z-score [7] | composite z-score [8] | composite z-score [9] | composite z-score [10] | composite z-score [11] | z-score [12] | composite z-score [13] | composite z-score [14] | composite z-score [15] | composite z-score [16] | composite z-score [17] | composite z-score [18] | composite z-score [19] | composite z-score [20]
1 | C=CCOC(=O)[C@H]1[C@@H]2C(=O)O[C@@H](c3ccccc3)[C@@H](c3ccccc3)N2[C@@H](c2ccc(OCCOC(=O)[C@@H]3C[C@@H]4C(=O)N[C@@H](CC(C)C)C(=O)N4[C@@H]3c3ccc(O)cc3)cc2)[C@]12C(=O)Nc1ccc(I)cc12 | 1.09 | 0.0615 | -0.0756 | -1.41 (inactive) | 0.649 | 1.13 | 0.993 | 0.644 | 0.928 | -0.0053 | 1.37 | -1.16 | 0.835 | 1.81 | 0.303 | 0.0095 | -0.0553 | 0.287 | 1.47 | 0.912
2 | CC(C)CNC(=O)[C@@H]1c2ccccc2C(=O)N(Cc2ccccc2)[C@H]1c1ccc(CO)cc1 | 0.0346 | 0.282 | 0.96 | -0.18 (inactive) | -0.787 | 0.0758 | -1.35 | -1.38 | -1.05 | -0.217 | 0.93 | 0.372 | -1.35 | -0.148 | -0.202 | -0.253 | -0.1 | 0.127 | 0.936 | -0.865
3 | CC(=O)c1ccc(C(O)C2C=CC3C(=O)N(C)C(=O)C3N2NC(=O)OC(C)(C)C)cc1 (stereo not given) | 1.44 | 0.86 | 0.948 | 1.66 (inactive) | 1.17 | 0.944 | -0.499 | 0.425 | -0.698 | -0.149 | 0.955 | -0.859 | 0.237 | 2.2 | 1.19 | 0.0279 | 0.207 | 1.7 | 0.486 | 2.12
4 | O=C(NCCO)C1=C[C@H](Oc2ccccc2I)[C@@H](O)[C@H](NCc2ccc(F)cc2)C1 | -1.55 | -0.472 | -0.552 | -0.635 (inactive) | 1.61 | -0.814 | -0.201 | -1.52 | 1.19 | -2.01 | -0.938 | -3.66 | 0.949 | -0.815 | -2.87 | -0.237 | -0.262 | -0.0542 | 5.01 | -0.89
5 | CN(C)CCCC[C@@H]1NC(=O)[C@H]2C[C@@H](C(=O)O)[C@@H](c3cccc(OCCO)c3)N2C1=O | 1.67 | 0.696 | 0.555 | -0.348 (inactive) | 0.702 | 1.14 | 0.258 | 0.666 | 0.969 | 0.658 | -0.226 | 4.23 | 0.494 | -0.526 | 0.16 | 0.0495 | 0.0611 | 0.25 | 0.633 | 1.47
6 | CC(=O)c1ccc(C(O)C2C=CC3C(=O)NC(=O)C3N2Nc2ccc(Cl)cc2Cl)cc1 (stereo not given) | 0.366 | 0.947 | 1.02 | 0.58 (inactive) | 0.554 | -0.454 | 0.0262 | 0.141 | -0.291 | 1.03 | 0.18 | -0.38 | -0.16 | 0.594 | 0.468 | -0.0161 | 0.522 | 1.25 | 0.0338 | 0.186
7 | CC(=O)NCCCC[C@@H]1NC(=O)[C@H]2C[C@@H](C(=O)NCCCCCC[N+](C)(C)C)[C@@H](c3ccc(O)cc3)N2C1=O | 1.71 | -0.186 | -0.414 | -0.652 (inactive) | 0.348 | 0.612 | 0.173 | 0.946 | 1.23 | 0.965 | 1.4 | 1.38 | 0.62 | -0.183 | -0.906 | -0.107 | -0.153 | 0.762 | 0.611 | 0.472
8 | Cc1c(-c2ccc(-c3ccc(Cl)c(Cl)c3)o2)nc(-c2ccccc2)c2c1CO[Si]2(C(C)C)C(C)C | 0.872 | -0.186 | 0.11 | 2.11 (inactive) | 0.316 | -0.449 | -0.532 | -0.382 | -0.234 | 0.938 | 0.296 | -0.403 | -0.487 | -0.179 | -0.0727 | -0.113 | 0.0326 | -0.103 | 0.125 | -0.0982
9 | NC(=O)NCC#Cc1ccc2c(c1)[C@]1(C(=O)N2)[C@H](C(=O)Nc2nc3ccccc3s2)[C@H]2C(=O)O[C@H](c3ccccc3)[C@H](c3ccccc3)N2[C@@H]1c1ccc(OCCO)cc1 | -0.478 | 0.738 | 1.13 | 1.37 (inactive) | 0.253 | -0.95 | 0.0294 | 0.559 | -0.52 | 0.765 | 0.537 | -0.942 | -0.828 | 0.84 | 0.417 | 0.0108 | -0.151 | -0.464 | 0.281 | 0.9
10 | C=C(/C(=C/C[C@H](OC(=O)c1ccncc1)c1ccccc1OCCO)c1cc(C(=O)OC)ccc1OC)C(C)C | 0.748 | -0.0168 | 0.253 | -0.361 (inactive) | 1.54 | 0.33 | -0.105 | 1.1 | 0.599 | 1.25 | 1.03 | -2.96 | 0.255 | -0.23 | -0.587 | 0.132 | 0.0639 | -0.194 | 0.0538 | 1.42
11 | COc1cc(OC)c(C(O)C2C=CC3C(=O)N(c4ccccc4)C(=O)C3N2Nc2ccccc2F)cc1Br (stereo not given) | 0.76 | 0.805 | 0.95 | 0.484 (inactive) | 0.97 | 0.0826 | 0.256 | 1.45 | -0.351 | 0.625 | 1.31 | -1.17 | -0.137 | 1.96 | 0.764 | -0.0462 | 0.279 | 1.62 | 1.63 | 1.92
